# Measured values from PubChem BioAssay (NCI).
# This is part of a sample that, as a whole, favours compounds with a hit. Of some 83,000 tested, about 20% had one in any assay.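 96-well plates, one dose, 48 hours. Percent growth reported; active if below 10.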 Values without a mark were called inactive. Active and inactive are the calls of the source.
# Tests used:
# Test in all cases: NCI-60 one-dose screen, 48 h (100 = growth as untreated, 0 = no growth, -100 = all killed)
# Details in all cases: 10 µM unless noted
# HCT-15 colon = test system: HCT-15 colon
# HT29 colon = test system: HT29 colon
# SNB-75 CNS = test system: SNB-75 CNS
# SNB-19 CNS = test system: SNB-19 CNS
# U251 CNS = test system: U251 CNS
# PC-3 prostate = test system: PC-3 prostate
# SK-MEL-5 melanoma = test system: SK-MEL-5 melanoma
# UACC-62 melanoma = test system: UACC-62 melanoma
# LOX IMVI melanoma = test system: LOX IMVI melanoma
# SK-MEL-28 melanoma = test system: SK-MEL-28 melanoma
# SK-MEL-2 melanoma = test system: SK-MEL-2 melanoma
# EKVX NSCLC = test system: EKVX NSCLC
# SN12C renal = test system: SN12C renal
# UO-31 renal = test system: UO-31 renal
# TK-10 renal = test system: TK-10 renal
# ACHN renal = test system: ACHN renal
# CAKI-1 renal = test system: CAKI-1 renal
# A498 renal = test system: A498 renal
# CCRF-CEM leukemia = test system: CCRF-CEM leukemia
# MOLT-4 leukemia = test system: MOLT-4 leukemia
Structure (SMILES),growth (HCT-15 colon),growth (HT29 colon),growth (SNB-75 CNS),growth (SNB-19 CNS) [%],growth (U251 CNS),growth (PC-3 prostate),growth (SK-MEL-5 melanoma),growth (UACC-62 melanoma),growth (LOX IMVI melanoma),growth (SK-MEL-28 melanoma),growth (SK-MEL-2 melanoma),growth (EKVX NSCLC),growth (SN12C renal),growth (UO-31 renal),growth (TK-10 renal),growth (ACHN renal),growth (CAKI-1 renal),growth (A498 renal),growth (CCRF-CEM leukemia),growth (MOLT-4 leukemia)
COc1ccc(C(C)=O)cc1S(=O)(=O)Nc1c(N)nc(SC)[nH]c1=O,100%,104%,98.2%,109,111%,104%,100%,97.1%,96.3%,109%,111%,101%,103%,94.5%,109%,106%,93.2%,106%,107%,99.6%
N#CC1=C(N)Oc2c(ccc3ccccc23)C1c1ccccc1 (stereo not given),8.12% (active),-2.07% (active),35.6%,26.6,9.37% (active),6.19% (active),4.54% (active),26.9%,7.97% (active),49.4%,43.1%,41.9%,32.5%,39.3%,46.8%,31.2%,18.1%,33.7%,9.24% (active),14.6%
CCOC(=O)c1ccc(NC(=O)c2nc(-c3cc(OC)c(OC)c(OC)c3)n(-c3ccc(Cl)cc3)n2)cc1,93.2%,89.9%,81%,88.8,93.8%,77.5%,63.6%,77.7%,91.8%,95%,85.9%,94%,85.2%,58.8%,93.3%,94.1%,80.7%,86%,90%,81.8%
O=C(NCCNc1nccc(Nc2ccc(S(=O)(=O)Nc3ccccn3)cc2)n1)c1cccc([N+](=O)[O-])c1,105%,90.6%,93.5%,112,97.6%,94.2%,103%,100%,101%,107%,101%,98.6%,99.9%,82.5%,100%,102%,93.6%,83.6%,101%,93.8%
CCc1ncnc2c1ccn2C(C)c1ccc(OC)c(F)c1 (stereo not given),39.2%,14%,35.8%,53.2,35.3%,53.8%,33%,39.8%,45.3%,66.5%,34.3%,51.9%,67%,60.1%,58.8%,75.4%,40.5%,46.3%,42.4%,32.7%
O=C(Nc1cccc2ccccc12)NC1CC1,112%,114%,83.6%,107,101%,97.4%,103%,99.8%,101%,105%,121%,109%,106%,88%,117%,101%,96.5%,112%,97.5%,92.6%
CC(C)(Sc1cc(C(C)(C)C)c(OC(=O)CCCC(=O)O)c(C(C)(C)C)c1)Sc1cc(C(C)(C)C)c(OC(=O)CCCC(=O)O)c(C(C)(C)C)c1,7.28% (active),26.9%,68%,29.6,14.4%,36.2%,-3.74% (active),-19.7% (active),27.1%,24.9%,55.2%,47.2%,19.6%,37.9%,58.6%,26.9%,52.8%,66.5%,37.8%,26.6%
NC(=O)C(=O)c1ccccc1NC=O,105%,101%,77.2%,99.9,96.3%,90.1%,103%,92.1%,93.1%,101%,112%,101%,96.6%,60.9%,107%,94.8%,75.2%,120%,99.1%,108%
CCNCCNc1cc(C2CCCCC2)c(C#N)c2nc3ccccc3n12,16.7%,-50% (active),-26% (active),42.9,-37.7% (active),40.2%,-55.1% (active),-62% (active),-94.8% (active),-73.1% (active),23.2%,36%,12.8%,-41% (active),27.2%,-52.2% (active),25.1%,-25.1% (active),-28.6% (active),-7.01% (active)
COc1cccc(CNc2ccc3ncnc(Nc4ccc(F)c(Cl)c4)c3c2)c1,53.2%,88.3%,79.3%,69,71.4%,52.7%,89.5%,81.1%,69.8%,107%,94.9%,26%,52.8%,32.5%,29.8%,26.2%,34.6%,45.1%,75.1%,69.9%
Nc1[nH]n2cc(-c3ccccc3)nc2c1N=Nc1ccc(S(N)(=O)=O)cc1,22.8%,38.8%,1.09% (active),60.4,38.7%,32.4%,26.8%,31.3%,17.4%,45%,31.6%,54.6%,20.1%,19.5%,48.4%,8.58% (active),3.86% (active),8.19% (active),19.7%,13.9%
CCOc1nc(-c2ccccc2)cc2c(O)c(C(=O)N/N=C/c3ccccc3)[nH]c(=O)c12,104%,105%,122%,105,106%,93.5%,102%,103%,109%,114%,36.5%,96.1%,110%,93.2%,151%,107%,104%,91.3%,106%,79.7%
O=C1/C=C/[C@@H](O)[C@@H]2C[C@@H](O)C[C@H]2/C=C/CCC[C@H](CCc2ccccc2)O1,11%,3.12% (active),28.9%,31.4,20.1%,16.7%,-92.9% (active),23.7%,-59.1% (active),-2.32% (active),-8.8% (active),8.4% (active),11.8%,14.7%,-26% (active),7.03% (active),-8.69% (active),-28.2% (active),13.1%,9.48% (active)
CCCNc1nc2ccccc2c2c1S(=O)(=O)c1ccc(Cl)cc1C2=O,7.22% (active),9.72% (active),15.6%,24.4,1.6% (active),25.1%,2.77% (active),10.9%,4.45% (active),32.8%,8.94% (active),25.8%,-1.38% (active),10.9%,17.3%,10.7%,18.2%,31.1%,-5.94% (active),4.02% (active)
